Sampled rows, rich in hits. Any-hit rate of the full collection: about 6.4%.
RORg inh – blocks mouse ROR gamma transcriptional activity; Potency, µM (highest dose often 53.6 µM), without a hit: top-dose activity change, negative = inhibition, actives largely listed as inhibitors; 310,000 tested, 5.4% active; P51450; Drosophila S2 Gal4-RORgamma UAS-luciferase reporter, 20 h; AID 2551; note: nearly all actives have a fitted effect of over 60% in size
Target sequence (P51450 whole entry, looked up, the tested form may be a part): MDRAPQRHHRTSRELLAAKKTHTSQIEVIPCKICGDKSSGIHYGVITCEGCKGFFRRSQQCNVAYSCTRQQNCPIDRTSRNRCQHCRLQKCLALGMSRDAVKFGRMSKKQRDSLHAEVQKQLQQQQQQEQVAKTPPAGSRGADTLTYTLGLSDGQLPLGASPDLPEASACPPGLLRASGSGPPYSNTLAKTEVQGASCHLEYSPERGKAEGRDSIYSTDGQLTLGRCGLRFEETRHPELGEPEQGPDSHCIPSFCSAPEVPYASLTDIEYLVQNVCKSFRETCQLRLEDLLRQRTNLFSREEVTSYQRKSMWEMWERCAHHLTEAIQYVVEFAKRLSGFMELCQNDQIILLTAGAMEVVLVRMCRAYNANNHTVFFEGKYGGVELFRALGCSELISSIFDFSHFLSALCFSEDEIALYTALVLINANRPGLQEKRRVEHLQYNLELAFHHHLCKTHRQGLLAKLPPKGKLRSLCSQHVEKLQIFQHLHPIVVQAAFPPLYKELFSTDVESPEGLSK
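A Gal4/UAS one-hybrid system in insect cells: metallothionein-promoter Gal4–ROR gamma fusion plus Photinus luciferase reporter. Copper sulfate 700 uM final, 20 hr ambient incubation, luminescent detection after 10 min with reagent.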
KinaseGlo FLuc – blocks Kinase-Glo luciferase, a counter-screen artifact | AID 1379 | Q27757 | Kinase-Glo luciferase, ATP luminescence, 8 min | 200,000 tested, 0.28% active | Potency, µM (series often up to 38.3 µM), for the others: at the top dose activity change, negative = inhibition, most hits filed as inhibitors; note: nearly all actives have a fitted effect of over 60% in size
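Recombinant Kinase-Glo luciferase, 10 uM ATP (linear range), luciferin; imidazole pH 7.2 / KCl / MgCl2 / Tween / BSA buffer; 8 min RT; luminescence.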
VP16 counter – inhibits Gal4-VP16 luciferase reporter, ROR gamma counter-screen; Drosophila S2 Gal4-VP16 UAS-luciferase, luminescence, 20 h; Potency, µM (top dose mostly 53.6 µM), inactives show top-dose activity, negative = inhibition, hits mostly inhibitors; 310,000 tested, 3.5% active;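 note: Gal4-VP16 expression switched on by copper sulfate through the metallothionein promoter; nearly all actives have a fitted effect of over 50% in size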
The depositor's hits bear a star; ? = inconclusive; nt = not tested or not shown; [ ] = remark or other dose. Calls come from the whole dose curve; as a rule, active = well fitted curve in the direction sought with a large enough effect; inconclusive = small, poorly fitted or top-dose-only effect, or another doubt; inactive = no such curve, though single readings can be large; an effect the other way counts as inactive or inconclusive. % is set by controls: 0 for no effect and ±100 for the full control effect; potency is the fitted concentration of half-maximal effect.

SMILES	RORg inh	KinaseGlo FLuc	VP16 counter
COc1cccc(CNc2ccc([N+](=O)[O-])cc2Cl)c1O	?	-2%	?
O=C(Nc1nccs1)c1ccc2c(=O)n3c(nc2c1)CCCCC3	?	nt	0%
Clc1cccc(CNCCCSc2ncccn2)c1	-4%	nt	0%
Oc1ccc(Br)cc1-c1cc(-c2ccccc2F)[nH]n1	1.8µM*	-3%	3.5µM*
C=CCOc1ccccc1C(=O)/C=C1/C(=O)Nc2ccccc21	5.6µM*	nt	13µM*
CC1CC(CC(=O)NC(=S)Nc2ccccc2Cl)C(=O)O1 (stereo unspecified)	-25%	2%	-16%[10 µM]
CC(c1ccco1)N(C(=O)c1ccc(Cl)c([N+](=O)[O-])c1)c1ccccn1 (stereo unspecified)	-27%	nt	?
COC(=O)[C@@]1(Cc2ccc(OC)cc2)[C@@H]2[C@@H](CC(=O)[C@H]2CC(=O)C(=O)N(C)C)CN1C(=O)c1ccccc1	?	1%	4%
Cc1ccc(NC(=O)COC(=O)[C@H](C)NC(=O)c2ccccc2)cc1S(=O)(=O)N1CCOCC1	-17%	nt	-5%
[O-]/[N+](=N\O)c1ccccc1	-1%	nt	-6%
CCOC(=O)C1CCN(CC(=O)Nc2ccc(S(=O)(=O)N3CCC(C)CC3)cc2)CC1	40%	nt	-3%
O=C(NC(=S)Nc1ccccc1N1CCOCC1)c1cccc([N+](=O)[O-])c1	1.6µM*	nt	4µM*
O=C(N/N=C/c1c[nH]c2ccc(Br)cc12)c1ccc2c(c1)OCO2	?	-3%	0%
Cc1cc(NC(=O)COc2ccccc2)n(-c2ccccc2)n1	-7%	7%	-10%
O=C(N/N=C/c1ccc2cccc(OCc3ccccc3)c2n1)c1ccc(Cl)cc1	?	0%	-4%
COCCn1c(SCC(=O)Nc2sccc2C(N)=O)nnc1-c1ccncc1	8%	10%	-3%[10 µM]
O=C1CCCC2=C1Sc1ccc(Cl)cc1N2	11%	nt	0%
CC(NC(=S)NNS(=O)(=O)c1cccc([N+](=O)[O-])c1)c1ccccc1 (stereo unspecified)	7.1µM*	nt	6.3µM*
Cc1onc(-c2ccccc2)c1C(=O)Oc1ccccc1	15%	nt	4%
CCOC(=O)[C@@H]1[C@H]2COc3ccc(Br)cc3[C@@H]2N2C(=O)N(c3cccc(F)c3)C(=O)[C@@]12C	18µM*	nt	4%
Cc1ccccc1C1CC(c2cccs2)Nc2nnnn21 (stereo unspecified)	11%	-3%	3%
CN(c1ccccc1C(=O)Nc1ccccc1-c1ccccc1)S(C)(=O)=O	32%	nt	1%
CC1(C)CC2CC(C)(CN2S(=O)(=O)c2ccc(C(=O)Nc3ccc(S(=O)(=O)N4CCOCC4)cc3)cc2)C1 (stereo unspecified)	?	6%	?
CCn1c(COc2ccc(Cl)cc2)nnc1SCc1nc2ccccc2[nH]1	11µM*	-6%	?
COc1ccc(S(=O)(=O)N(C)C)cc1NC(=O)Cc1cccs1	9%	3%	-1%
SMILES	RORg inh	KinaseGlo FLuc	VP16 counter
CNC(=O)N(O)C1N(/N=C/c2ccc(SC)cc2)C(=S)SC1(C)C (stereo unspecified)	-14%	nt	-12%
FC(F)(F)c1cccc(NC(=S)NCCc2ccccn2)c1	4µM*	-3%	11µM*
Cc1ccc([N+](=O)[O-])cc1NC(=O)CCSc1ccc(Cl)cc1	-45%	9%	-7%[0.365 µM]
Cc1cccc(-c2noc(-c3cc4ccccc4oc3=O)n2)c1	0.89µM*	-24%	?
COC(=O)c1cccc(NC(=S)NCc2ccc(Cl)cc2)c1	?	1%	4%[0.365 µM]
O=C(N/N=C/c1ccncc1)c1ccccc1	34%	-9%	0%
Cc1ccccc1-n1c(-c2ccc3ccccc3n2)n[nH]c1=S	0.32µM*	nt	5µM*
C/C(=N\Nc1ccccc1)c1cc2ccccc2oc1=O	-30%	-2%	?
O=C(Nc1ccc(S(=O)(=O)Nc2cnc3ccccc3n2)cc1)c1ccccc1Br	?	nt	6%
COC(=O)NC(CC(C)=O)c1cccs1 (stereo unspecified)	-18%[10 µM]	nt	1%[10 µM]
O=C(CCSc1nnc(-c2ccncc2)o1)Nc1ccccc1	-44%	6%	-11%[0.365 µM]
O=C(NCC(=O)N(c1ccccc1F)C(C(=O)NC1CCCC1)c1cccnc1)c1ccco1 (stereo unspecified)	-1%	nt	17%
COc1ccc(-c2nnc(NC(=O)Cc3ccccc3)o2)cc1	1.6µM*	nt	2.8µM*
CCOC(=O)C1=C(c2ccccc2)NC(=S)NC1c1ccc(C)c([N+](=O)[O-])c1 (stereo unspecified)	?	-4%	11µM*
CCC(=O)N1CCc2nc(-c3ccccc3)sc2C1	31%	nt	?
COc1ccccc1CNc1ncncc1-c1ccccc1C	-33%	-1%	-21%
CC1=C(C(=O)Nc2ccccc2)C(c2ccc(C)cc2)N=C(Nc2nc3ccccc3o2)N1 (stereo unspecified)	?	-2%	11µM*
O=C(Nc1ccc(NC(=O)c2ccc3c(c2)OCCO3)cc1)c1ccccc1	?	nt	-5%
Cc1ccc(C)c(-n2c(-c3ccncc3)n[nH]c2=S)c1	10µM*	nt	-28%
COCCNC(=O)C(=O)N/N=C/c1cccs1	8%	0%	4%
CC(=O)Nc1ccc(/C=N/NC(N)=S)cc1	-7%	3%[39.9 µM]	-8%
O=C1Nc2ccccc2N(O)N1c1ccc(S(=O)(=O)N2CCOCC2)cc1	-8%	-2%	-12%
Cc1ccc(C(=O)OCC(=O)N(CC(C)C)c2c(N)n(Cc3ccccc3)c(=O)[nH]c2=O)s1	-25%	nt	1%
CC(C)c1ccc(NC(=O)CSc2nnc(CN3CCOCC3)n2C)cc1	-3%	nt	9%
Cc1ccc(/C=N/Nc2nc(C(C)(C)C)cs2)o1	-38%	-2%	-3%
SMILES	RORg inh	KinaseGlo FLuc	VP16 counter
CC[C@H](C)[C@H](NC(=O)[C@H](Cc1ccc(O)cc1)NC(=O)[C@@H]1CCCN1C(=O)[C@@H](N)CCCN=C(N)N)C(=O)N[C@@H](CC(C)C)C(=O)O	-2%	nt	-4%
O=c1[nH]c2ccc(Cl)cc2c(-c2ccccc2)c1[N+](=O)[O-]	1.3µM*	nt	-9%
CCn1cc(C(=O)NC2CCCc3c2cnn3-c2cccc(C)c2C)cn1 (stereo unspecified)	-7%	nt	1.3µM*
CC(C)CNC(=O)NC1(C(F)(F)F)Oc2ccccc2O1	-34%	-4%	-9%
C(=N\n1cnnc1)/c1cccc(Oc2ccccc2)c1	20%	1%	4%
O=C(CCn1c(=S)[nH]c2ccccc2c1=O)N1CCOCC1	29%	1%	-2%
Cn1nc(C(=O)N2CCCCC2)c2c1-c1ccccc1S(=O)(=O)C2	19%	nt	-2%
CCCN1CNC(=S)N(c2ccc(C(=O)OCC)cc2)C1	-34%	2%	-10%
O=C(C1CC1)N1N=C(c2cccc(Br)c2)CC1(O)C(F)(F)F (stereo unspecified)	32%	nt	-13%
Cc1ccccc1-c1nc(CN2CCC(C(=O)O)CC2)c(C)o1	-7%	-3%	3%
c1ccc(C2Nc3ccccc3-c3nc4ccccc4n32)nc1 (stereo unspecified)	8.9µM*	-1%	-9%
Cc1ccc(C(=O)O[C@H](C(=O)O)[C@H](OC(=O)c2ccc(C)cc2)C(=O)O)cc1	1%	nt	1%
COc1ccc(Cn2c(SCc3ccc(C)cc3)nc3cc(OC)c(OC)cc3c2=N)cc1Cl	4µM*	1%	1.4µM*
CC(C)C[C@H](NC(=O)c1nc[nH]c1C(=O)NCCCCCNC(=O)OC(C)(C)C)C(=O)OC(C)(C)C	3.2µM*	nt	7.1µM*
O=C(ONc1ccc(N=NC(=O)c2ccccc2O)cc1)c1ccccc1	7.1µM*	-3%	6%[0.365 µM]
CCOc1ccc(N2C(=O)/C(=C\c3ccccc3OC)S(=O)(=O)C2c2cccc([N+](=O)[O-])c2)cc1 (stereo unspecified)	12%	2%	-6%
